According to PubChem BioAssay (EPA / NIEHS):
Active and inactive are the calls of the source. Rule for the calls: active = hit-call score of the fitted dose curve at least 0.9, where 1 is the maximum; inactive = score below 0.9.

How the values were obtained:
[1] = ATG_PBREM_CIS: Attagene CIS-FACTORIAL HepG2 Assay for human Phenobarbital-responsive Enhancer Module (PBREM) (AID 2282955); conditions: HepG2 PBREM cis-reporter, Attagene multiplexed transcription; actives raise or lower the signal
In short: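 Endogenous transcription factors in human liver HepG2 cells drive a PBREM cis-element reporter, whose transcript level after 24 h treatment is quantified by RT-PCR with capillary electrophoresis; activity fitted in both directions against DMSO.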

[2] = target: Paired box protein Pax-6 (Homo sapiens) (UniProt P26367); experiment: ATG_Pax6_CIS: Attagene CIS-FACTORIAL HepG2 Assay for human Paired Box 6 (PAX6) (AID 2282956); conditions: HepG2 CIS-FACTORIAL PAX6 reporter transcription, RNA readout; actives raise or lower the signal
Chain of Paired box protein Pax-6 (Homo sapiens) (P26367 whole entry, looked up): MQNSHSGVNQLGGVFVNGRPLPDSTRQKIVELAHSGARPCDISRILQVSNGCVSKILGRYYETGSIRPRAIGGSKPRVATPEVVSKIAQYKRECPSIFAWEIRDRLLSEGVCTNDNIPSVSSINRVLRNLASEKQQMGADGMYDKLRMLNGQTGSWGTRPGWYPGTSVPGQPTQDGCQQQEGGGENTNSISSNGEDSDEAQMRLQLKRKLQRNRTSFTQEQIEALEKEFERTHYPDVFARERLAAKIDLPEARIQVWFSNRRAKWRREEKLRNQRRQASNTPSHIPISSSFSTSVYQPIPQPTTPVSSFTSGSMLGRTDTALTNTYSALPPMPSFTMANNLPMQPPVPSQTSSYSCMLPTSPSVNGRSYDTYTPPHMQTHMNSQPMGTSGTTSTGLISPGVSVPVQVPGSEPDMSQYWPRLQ
In short: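 HepG2 cells transiently transfected with multiplexed cis-promoter reporter units (endogenous TF activity) were dosed for 24 h. Reporter mRNA was quantified by RT-PCR, 6-FAM labeling, HpaI digestion and capillary electrophoresis; bidirectional fitting versus DMSO baseline.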

[3] = ATG_PXRE_CIS: Attagene CIS-FACTORIAL HepG2 Assay for human Pregnane X Receptor Element (PXRE) (AID 2282957); conditions: HepG2 Attagene CIS-FACTORIAL PXRE reporter, mRNA; actives raise or lower the signal
In short: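 Transiently transfected HepG2 cells were dosed and incubated for 24 h. RNA was then isolated, DNase-treated, reverse-transcribed and reporter sequences amplified. Labeled, HpaI-digested fragments were quantified by capillary electrophoresis against DMSO.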

[4] = ATG_RORE_CIS: Attagene CIS-FACTORIAL HepG2 Assay for human RAR-related Orphan Receptor Element (RORE) (AID 2282959); conditions: HepG2 Attagene cis-factorial RORE reporter, mRNA; actives raise or lower the signal
In short: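 Transient MRTU transfection of human HepG2 liver cells (FuGene 6); 24 h compound exposure; TriZol RNA, oligo(dT) RT, PCR, FAM labeling, HpaI cut, CE fragment analysis. DMSO = negative control/baseline.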

[5] = ATG_Sox_CIS: Attagene CIS-FACTORIAL HepG2 Assay for human SRY-box transcription factor (SOX) (AID 2282960); conditions: HepG2 Attagene cis-factorial SOX reporter, mRNA; actives raise or lower the signal
In short: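 Endogenous factor activity in human liver HepG2 cells carrying transfected cis-regulated reporter units. RNA taken 24 h post-dose, reverse-transcribed, PCR-amplified and sized by capillary electrophoresis. Gain or loss of signal fitted relative to DMSO.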

[6] = target: Transcription factor Sp1 (Homo sapiens) (UniProt P08047); experiment: ATG_Sp1_CIS: Attagene CIS-FACTORIAL HepG2 Assay for human Specificity Protein 1 (Sp1) (AID 2282961); conditions: HepG2 Sp1 cis-reporter transcription, actives raise or lower the signal
Chain of Transcription factor Sp1 (Homo sapiens) (P08047 whole entry, looked up): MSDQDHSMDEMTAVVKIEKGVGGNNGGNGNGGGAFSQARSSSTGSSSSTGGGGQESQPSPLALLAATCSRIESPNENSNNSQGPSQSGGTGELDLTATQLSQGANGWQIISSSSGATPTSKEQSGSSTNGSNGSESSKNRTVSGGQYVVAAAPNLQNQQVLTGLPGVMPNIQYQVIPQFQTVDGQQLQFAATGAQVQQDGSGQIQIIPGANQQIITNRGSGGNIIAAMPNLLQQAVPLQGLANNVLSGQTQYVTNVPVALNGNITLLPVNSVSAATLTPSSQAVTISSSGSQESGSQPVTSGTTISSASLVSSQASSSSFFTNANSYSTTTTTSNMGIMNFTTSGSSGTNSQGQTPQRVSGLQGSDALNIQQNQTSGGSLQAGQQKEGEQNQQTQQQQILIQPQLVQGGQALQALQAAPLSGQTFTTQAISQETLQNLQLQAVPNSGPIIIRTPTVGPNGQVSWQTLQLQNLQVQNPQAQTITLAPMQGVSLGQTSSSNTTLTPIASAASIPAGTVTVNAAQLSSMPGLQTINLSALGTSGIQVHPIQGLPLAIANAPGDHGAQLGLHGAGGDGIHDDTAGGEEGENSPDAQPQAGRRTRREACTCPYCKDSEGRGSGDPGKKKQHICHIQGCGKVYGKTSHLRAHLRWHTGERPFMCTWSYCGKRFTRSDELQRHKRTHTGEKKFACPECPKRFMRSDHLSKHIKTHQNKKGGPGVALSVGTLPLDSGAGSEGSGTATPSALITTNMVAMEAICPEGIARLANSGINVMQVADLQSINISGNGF
In short: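 Transient MRTU-transfected HepG2, 24 h compound exposure. Total RNA → oligo(dT) RT → PCR of reporter → 6-FAM primer extension → HpaI digest → CE. Endpoint fitted both directions vs DMSO.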

[7] = ATG_SREBP_CIS: Attagene CIS-FACTORIAL HepG2 Assay for human Sterol Regulatory Element Binding (SREBP) (AID 2282962); conditions: HepG2 Attagene cis-factorial SREBP reporter, mRNA; actives raise or lower the signal
In short: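 HepG2 cells transiently transfected with multiplexed cis-element reporter units report endogenous transcription factor activity. After 24 h of chemical exposure, reporter mRNA was quantified by RT-PCR, 6-FAM labelling, HpaI digestion and capillary electrophoresis; bidirectional fits used DMSO as baseline.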

[8] = target: Signal transducer and activator of transcription 3 (Homo sapiens) (UniProt P40763); experiment: ATG_STAT3_CIS: Attagene CIS-FACTORIAL HepG2 Assay for human Signal Transducer and Activator of Transcription 3 (STAT3) (AID 2282963); conditions: HepG2, Attagene cis-factorial STAT3 reporter transcription; actives raise or lower the signal
Chain of Signal transducer and activator of transcription 3 (Homo sapiens) (P40763 whole entry, looked up): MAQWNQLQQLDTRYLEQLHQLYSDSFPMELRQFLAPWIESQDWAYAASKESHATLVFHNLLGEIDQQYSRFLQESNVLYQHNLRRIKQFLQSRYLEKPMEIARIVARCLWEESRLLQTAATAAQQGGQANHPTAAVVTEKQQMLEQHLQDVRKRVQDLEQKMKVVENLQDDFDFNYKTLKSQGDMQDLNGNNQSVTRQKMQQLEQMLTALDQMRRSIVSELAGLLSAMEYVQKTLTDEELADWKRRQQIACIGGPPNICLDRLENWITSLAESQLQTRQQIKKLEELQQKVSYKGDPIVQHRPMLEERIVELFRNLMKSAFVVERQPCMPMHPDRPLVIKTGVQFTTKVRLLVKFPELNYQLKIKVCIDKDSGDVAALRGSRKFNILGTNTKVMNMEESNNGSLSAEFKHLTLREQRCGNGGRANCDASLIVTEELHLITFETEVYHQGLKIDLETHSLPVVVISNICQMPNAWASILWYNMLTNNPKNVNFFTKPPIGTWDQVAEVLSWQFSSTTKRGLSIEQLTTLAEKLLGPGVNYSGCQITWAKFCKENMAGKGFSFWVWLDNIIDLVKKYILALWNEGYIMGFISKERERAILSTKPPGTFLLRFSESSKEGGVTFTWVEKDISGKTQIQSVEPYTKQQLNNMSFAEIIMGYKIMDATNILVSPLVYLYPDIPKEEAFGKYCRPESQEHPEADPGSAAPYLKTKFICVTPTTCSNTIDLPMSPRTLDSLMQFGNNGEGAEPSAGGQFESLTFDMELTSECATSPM
In short: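 Transcript-level reporter assay. HepG2 transient MRTU transfection, 24 h exposure, fluorescence detection after RT-PCR and CE; DMSO baseline.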

[9] = ATG_TA_CIS: Attagene CIS-FACTORIAL HepG2 Assay for human TA Basal Promoter (AID 2282964); conditions: HepG2 Attagene CIS-factorial TA basal promoter reporter; actives raise or lower the signal
In short: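 Fluorescence from labelled RT-PCR reporter fragments, separated by capillary electrophoresis, gives the signal. Cells: HepG2 transiently carrying multiple reporter units, 24 h chemical dosing. Gain or loss relative to DMSO.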

Measured: AC50

O=C=NCc1cccc(CN=C=O)c1
inactive: all assays above

Cc1cc(O)c(C(C)(C)C)cc1C(C)(C)C
active: [3] 2.92 µM | [6] 11.1 µM | [7] 8.33 µM
inactive: all other assays above

CC(C)(C)C(=O)C1C(=O)c2ccccc2C1=O
active: [1] 27.8 µM | [3] 13.9 µM
inactive: all other assays above

Cc1ccc(O)cn1
not listed: [9]
inactive: all other assays above

CC(=O)C=O
not listed: [9]
inactive: all other assays above

O=C(c1ccccc1)c1ccc(Cl)cc1
active: [1] 47.2 µM | [3] 27.5 µM
inactive: all other assays above

CCCCCCCCCCCCCCCCC
active: [3] 27.2 µM
not listed: [9]
inactive: all other assays above

Oc1ccc2c(c1)CCC2
inactive: all assays above

CCCCCCCCCCCCCC[P+](CCCC)(CCCC)CCCC
active: [2] 0.81 µM | [6] 0.969 µM | [7] 1.24 µM
inactive: all other assays above

CCC/C=C/CO
inactive: all assays above

FC(F)(F)C(F)(F)C(F)(F)C(F)(F)C(F)(F)C(F)(F)C(F)(F)CCI
inactive: all assays above

CCN(CC)c1ccc(C=O)cc1
active: [3] 27.7 µM
inactive: all other assays above

CC(C)CC=C(C=O)c1ccccc1
active: [3] 0.956 µM
inactive: all other assays above

OCC(F)(F)C(F)(F)C(F)(F)C(F)(F)C(F)(F)C(F)(F)CO
active: [3] 70.6 µM
inactive: all other assays above

NC(=O)C(F)(F)C(F)(F)C(F)(F)C(F)(F)C(N)=O
inactive: all assays above

O=C(O)C(F)(F)C(F)(F)C(F)(F)OC(F)(F)F
inactive: all assays above

Cc1ccc(S(=O)(=O)C(I)I)cc1
inactive: [1] | [4] | [5] | [9]
active: [2] 14.9 µM | [3] 8.89 µM | [6] 9.07 µM | [7] 4.34 µM | [8] 7.8 µM

CCCCCCCCCCCCC[N+](C)(C)Cc1ccccc1
inactive: all assays above

Nc1c(Br)cc([N+](=O)[O-])cc1Br
active: [3] 26.7 µM
inactive: all other assays above

O=C(O)C(F)(F)C(F)(F)C(F)(F)C(=O)O
not listed: [9]
inactive: all other assays above

CC(O)C#CC(C)O (stereo not given)
active: [2] 81.3 µM | [3] 148 µM | [5] 77.1 µM | [6] 73.1 µM
inactive: all other assays above

CCCCCCCC/C=C\CCCCCCCC(=O)OCC(O)CO (stereo not given)
inactive: all assays above

CCOC(=O)CC(=O)C(F)(F)C(F)(F)F
active: [3] 75.8 µM
not listed: [9]
inactive: all other assays above

CCc1cc(Cc2cc(CC)c(N)c(CC)c2)cc(CC)c1N
active: [2] 33.4 µM | [3] 1.1 µM | [5] 29.3 µM | [7] 3.95 µM
inactive: all other assays above

Cc1ccc2c(c1)OCC(=O)CO2
active: [3] 77 µM
inactive: all other assays above

CC(=O)c1ccccc1N
inactive: all assays above

C[Si](Cl)(Cl)CCC(F)(F)C(F)(F)C(F)(F)C(F)(F)C(F)(F)C(F)(F)F
inactive: all assays above

CC(C)=CCCC(C)O (stereo not given)
not listed: [9]
inactive: all other assays above

C=C(C)CCCC
inactive: all assays above
